In ChEMBL document CHEMBL3433997, “St. Jude Leishmania screening dataset” (2016):

target: Hexose transporter 1 (Plasmodium falciparum) (UniProt O97467); experiment: ST_JUDE_LEISH: Cytotoxicity at 2uM final concentration against transgenic Leishmania Mexicana promastigotes LmPfHT that are glucose transport deficient and complemented with the Plasmodium falciparum hexose transporter. Activity is measured by DNA content using SYBR green in vitro; format: functional

Row | Structure (SMILES) | inhibition [%]
1 | COc1cc(Cc2cnc(N)nc2N)cc(OC)c1OCCNC(=O)[C@@H](N)CCC(=O)O | 0
2 | COC(=O)c1ccc(OCC(C)NCC(O)c2cccc(C(F)(F)F)c2)cc1 (stereo not given) | 8.32
3 | O=C(Nc1ccc(-c2cccc(-c3nc4cc(C(F)(F)F)ccc4[nH]3)c2)cc1)Nc1ccc(F)c(F)c1F | 0.04
4 | CCc1cc(NC2CCN(C)CC2)nc(Nc2ccc(C)cc2)n1 | 4.93
5 | CCc1c(CCNCCCCCCNCCc2ccc(Br)cc2)ccc(OC)c1OC | 10.9
6 | CS(=O)(=O)c1ccc(CNCc2cccc(-c3cccc(-c4nc5cc(C(F)(F)F)ccc5[nH]4)c3)c2)cc1 | 5.92
7 | CCCc1cc(=O)[nH]c(-n2nc(C)cc2NC(=O)c2cc3ccccc3o2)n1 | 13.1
8 | Clc1cc(Nc2ncnc3cc(C#C[C@H]4CCCN4)sc23)cc2nc(Cc3ccccc3)[nH]c12 | -0.56
9 | CCNc1cc(C(=O)N[C@@H](Cc2ccccc2)[C@H](O)CNC(C)(C)CCCC(C)C)cc(N2CCCC2=O)c1 | 1.71
10 | CCc1cccc2sc(N3CCN(C(=O)c4ccc([N+](=O)[O-])o4)CC3)nc12 | 69.1
11 | Cc1ccc(-c2cc(C(=O)Nc3ccc(S(=O)(=O)N(C)Cc4ccccc4)cc3)[nH]n2)c(O)c1 | 0.3
12 | c1cc(C2=NC3CCCCC3N2)ccc1OCCCCCOc1ccc(C2=NC3CCCCC3N2)cc1 (stereo not given) | 5.62
13 | COc1cccc(C=NNc2cc(C)nc3c(OC)cccc23)c1 | 1.32
14 | CCN(CC)S(=O)(=O)n1ncc2c3c(N)nc(N)nc3ccc21 | 0.17
15 | O=C(Nc1ccccc1)N1CCOC(CCN2CCC(F)(F)CC2)(c2ccc(Cl)c(Cl)c2)C1 (stereo not given) | 4.85
16 | COc1ccc(C2CC(c3ccccc3O)=NN2C(=O)c2ccco2)cc1OC (stereo not given) | 1.48
17 | COc1cccc2c(NN=Cc3ccccc3F)ccnc12 | 7.62
18 | O=C(NCCCCN1CCC(c2ccc3c(c2OCC2COCO2)CCCC3)CC1)c1ccc(-c2ccc(C(F)(F)F)cc2)cc1 (stereo not given) | 1.19
19 | CNc1nc(Nc2ccccc2C)nc2ccccc12 | 34.3
20 | COc1ccc(-c2ccc(CNC(=O)c3ccc(Cl)cc3)c(F)c2)cc1CN1CCCN(C)CC1 | 0.3

Row | Structure (SMILES) | inhibition [%]
21 | O=C(Nc1ccc(-c2cccc(CN3CCC(O)CC3)c2)cc1)c1cccc(Cl)c1 | 17.8
22 | CN1CCN(CC(=O)Nc2cccc(-c3cccc(-c4nc5ccccc5[nH]4)c3)c2)CC1 | -0.37
23 | N#Cc1ccc(NC2(C(=O)N3CCN(c4cccc(Cl)c4)CC3)CC2)c2ccccc12 | 2.36
24 | O=C(Nc1ccc(OC2CCN(Cc3ccc(F)cc3)CC2)c(Cl)c1)c1ccccc1 | 0.82
25 | COc1ccc(CN2CCC2=O)c(OC)c1 | 3.17
26 | O=C(N[C@H]1CCN(Cc2ccc(OCCN3CCNCC3)c3ccccc23)C1)c1ccc(Cl)c(Cl)c1 | 4.37
27 | COc1ccc2c(N/N=C/c3ccccc3[N+](=O)[O-])cc(C)nc2c1 | 2.75
28 | CCN(CC)C(=O)C1CCN(C(C(=O)N2CCN(CC(=O)N3CCCC3)CC2)c2cc3ccccc3o2)CC1 (stereo not given) | 0.62
29 | N=C1c2ccccc2CN1CC(=O)c1ccc(Cl)c(Cl)c1 | 2.37
30 | Cc1nc(-c2cccc(NCc3ccccc3)c2)[nH]c1C | 7.04
31 | CC(C)[C@H](NC(=O)c1ccc(O)c(-c2cccc(C(F)(F)F)c2)c1)C(=O)NCCN1CCCCC1 | -0.52
32 | CC(C)N1CCC(N(Cc2ccc(-c3ccc(Cl)cc3)cc2)C(=O)Cn2c(CCc3cccc(F)c3F)nc(=O)c3ccccc32)CC1 | 5.38
33 | CC(C)C(C(=O)Nc1ccc(S(=O)(=O)N(C)C)cc1)c1ccc(Cl)cc1 (stereo not given) | -3.31
34 | CC(C)CCN1CCCN(Cc2ccc(C(=O)NCc3ccc(Cl)cc3)cc2)CC1 | 0.59
35 | CC=Cc1cc(Cc2c[nH]c(=N)[nH]c2=N)cc(CCC)c1OC | 8.99
36 | CCCc1cc(C(=O)N[C@@H](Cc2ccccc2)[C@H](O)CNC(C)(C)c2cccc(OC)c2)c(F)c(N2CCCC2=O)c1 | 7.94
37 | CC(=O)Oc1c(Cl)c(C)nc(C)c1-c1ccc(Oc2ccc(OC(F)(F)F)cc2)cc1 | 3.09
38 | COc1ccc(CNC2Cc3ccccc3C2)cc1-c1ccc(S(=O)(=O)NCCN2CCCC2)c(F)c1 | 14
39 | COc1ccccc1CCNc1nccc(N[C@@H](Cc2ccccc2)C(=O)NCc2cccs2)n1 | 1.77
40 | CC[C@H](C)CNC(=O)c1cccc(-c2cccc(CNCC3CNCCCO3)c2)n1 (stereo not given in full) | -0.61

target: Glucose transporter (Leishmania mexicana) (UniProt O61059); experiment: ST_JUDE_LEISH: Cytotoxicity at 2uM final concentration against transgenic Leishmania Mexicana promastigotes LmGT2 that are glucose transport deficient and complemented with the L. Mexicana glucose transporter 2. Activity is measured by DNA content using SYBR green in vitro; format: functional

Row | Structure (SMILES) | inhibition [%]
41 | COc1cc(Cc2cnc(N)nc2N)cc(OC)c1OCCNC(=O)[C@@H](N)CCC(=O)O | 0.12
42 | COC(=O)c1ccc(OCC(C)NCC(O)c2cccc(C(F)(F)F)c2)cc1 (stereo not given) | 8.64
43 | O=C(Nc1ccc(-c2cccc(-c3nc4cc(C(F)(F)F)ccc4[nH]3)c2)cc1)Nc1ccc(F)c(F)c1F | -1.97
44 | CCc1cc(NC2CCN(C)CC2)nc(Nc2ccc(C)cc2)n1 | -1.22
45 | CCc1c(CCNCCCCCCNCCc2ccc(Br)cc2)ccc(OC)c1OC | 103
46 | CS(=O)(=O)c1ccc(CNCc2cccc(-c3cccc(-c4nc5cc(C(F)(F)F)ccc5[nH]4)c3)c2)cc1 | 3.97
47 | CCCc1cc(=O)[nH]c(-n2nc(C)cc2NC(=O)c2cc3ccccc3o2)n1 | 4.77
48 | Clc1cc(Nc2ncnc3cc(C#C[C@H]4CCCN4)sc23)cc2nc(Cc3ccccc3)[nH]c12 | -1.61
49 | CCNc1cc(C(=O)N[C@@H](Cc2ccccc2)[C@H](O)CNC(C)(C)CCCC(C)C)cc(N2CCCC2=O)c1 | 3.47
50 | CCc1cccc2sc(N3CCN(C(=O)c4ccc([N+](=O)[O-])o4)CC3)nc12 | 36.8
51 | Cc1ccc(-c2cc(C(=O)Nc3ccc(S(=O)(=O)N(C)Cc4ccccc4)cc3)[nH]n2)c(O)c1 | 1.49
52 | c1cc(C2=NC3CCCCC3N2)ccc1OCCCCCOc1ccc(C2=NC3CCCCC3N2)cc1 (stereo not given) | 1.28
53 | COc1cccc(C=NNc2cc(C)nc3c(OC)cccc23)c1 | 0.35
54 | CCN(CC)S(=O)(=O)n1ncc2c3c(N)nc(N)nc3ccc21 | -2.31
55 | O=C(Nc1ccccc1)N1CCOC(CCN2CCC(F)(F)CC2)(c2ccc(Cl)c(Cl)c2)C1 (stereo not given) | 1.24
56 | COc1ccc(C2CC(c3ccccc3O)=NN2C(=O)c2ccco2)cc1OC (stereo not given) | -2.92
57 | COc1cccc2c(NN=Cc3ccccc3F)ccnc12 | 2.85
58 | O=C(NCCCCN1CCC(c2ccc3c(c2OCC2COCO2)CCCC3)CC1)c1ccc(-c2ccc(C(F)(F)F)cc2)cc1 (stereo not given) | 1.97
59 | CNc1nc(Nc2ccccc2C)nc2ccccc12 | 18.3
60 | COc1ccc(-c2ccc(CNC(=O)c3ccc(Cl)cc3)c(F)c2)cc1CN1CCCN(C)CC1 | 1.71

Row | Structure (SMILES) | inhibition [%]
61 | O=C(Nc1ccc(-c2cccc(CN3CCC(O)CC3)c2)cc1)c1cccc(Cl)c1 | 16.8
62 | CN1CCN(CC(=O)Nc2cccc(-c3cccc(-c4nc5ccccc5[nH]4)c3)c2)CC1 | -3.47
63 | N#Cc1ccc(NC2(C(=O)N3CCN(c4cccc(Cl)c4)CC3)CC2)c2ccccc12 | 0.86
64 | O=C(Nc1ccc(OC2CCN(Cc3ccc(F)cc3)CC2)c(Cl)c1)c1ccccc1 | 6.06
65 | COc1ccc(CN2CCC2=O)c(OC)c1 | 3.38
66 | O=C(N[C@H]1CCN(Cc2ccc(OCCN3CCNCC3)c3ccccc23)C1)c1ccc(Cl)c(Cl)c1 | 2.91
67 | COc1ccc2c(N/N=C/c3ccccc3[N+](=O)[O-])cc(C)nc2c1 | 2.99
68 | CCN(CC)C(=O)C1CCN(C(C(=O)N2CCN(CC(=O)N3CCCC3)CC2)c2cc3ccccc3o2)CC1 (stereo not given) | 1.61
69 | N=C1c2ccccc2CN1CC(=O)c1ccc(Cl)c(Cl)c1 | 2.53
70 | Cc1nc(-c2cccc(NCc3ccccc3)c2)[nH]c1C | 1.13
71 | CC(C)[C@H](NC(=O)c1ccc(O)c(-c2cccc(C(F)(F)F)c2)c1)C(=O)NCCN1CCCCC1 | 0.62
72 | CC(C)N1CCC(N(Cc2ccc(-c3ccc(Cl)cc3)cc2)C(=O)Cn2c(CCc3cccc(F)c3F)nc(=O)c3ccccc32)CC1 | 3.03
73 | CC(C)C(C(=O)Nc1ccc(S(=O)(=O)N(C)C)cc1)c1ccc(Cl)cc1 (stereo not given) | 0.19
74 | CC(C)CCN1CCCN(Cc2ccc(C(=O)NCc3ccc(Cl)cc3)cc2)CC1 | -0.7
75 | CC=Cc1cc(Cc2c[nH]c(=N)[nH]c2=N)cc(CCC)c1OC | 4.71
76 | CCCc1cc(C(=O)N[C@@H](Cc2ccccc2)[C@H](O)CNC(C)(C)c2cccc(OC)c2)c(F)c(N2CCCC2=O)c1 | 9.99
77 | CC(=O)Oc1c(Cl)c(C)nc(C)c1-c1ccc(Oc2ccc(OC(F)(F)F)cc2)cc1 | 2.42
78 | COc1ccc(CNC2Cc3ccccc3C2)cc1-c1ccc(S(=O)(=O)NCCN2CCCC2)c(F)c1 | 6.14
79 | COc1ccccc1CCNc1nccc(N[C@@H](Cc2ccccc2)C(=O)NCc2cccs2)n1 | -0.08
80 | CC[C@H](C)CNC(=O)c1cccc(-c2cccc(CNCC3CNCCCO3)c2)n1 (stereo not given in full) | -0.09
